# An excerpt weighted towards active compounds, which were near 4.3% of everything screened.
# rCAG RNA binder – binds r(CAG) RNA repeats | actives 1.3% (n = 370,000) | inhibition, % at 3 µM | r(CAG) RNA repeat, TO-PRO-1 dye displacement fluorescence | AID 651821;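 active = inhibition above the plate cutoff, the mean of all test compounds on that plate plus 3 SD, cut at about 35% in these data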;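 also: 0% = DMSO alone and 100% = 100 µM mitoxantrone as full dye displacement; higher means more dye released from RNA so lower well fluorescence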
# NR3A LBD binder – modulates the human NR3A ligand-binding domain; Tm shift relative to glycine control, % at 25 µM; actives 2.5% (n = 340,000); NR3A LBD differential scanning fluorimetry, Tm shift; 0% = protein alone, 100% = glycine-bound protein; AID 1259313;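 active = melting temperature shift of at least 10% of the positive control shift, at one fixed dose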
# FAS-TE inh – blocks the thioesterase domain of human fatty acid synthase. recombinant FAS-TE, OMFH fluorogenic substrate, fluorescence endpoint. actives 0.67% (n = 360,000). inhibition, % at 15 µM;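 active = compounds whose normalised, plate-corrected inhibition of enzyme fluorescence in the single-dose primary screen is 50% or more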;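 also: 0% = DMSO with enzyme and 100% = substrate without enzyme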
# NadD block – inhibitors of Staphylococcus aureus NadD; actives 0.78% (n = 360,000); inhibition, % at 20 µM; AID 602399; purified NadD enzyme, colorimetric absorbance read-out; in the data active = inhibition above about 26%
# rCAG binder conf – r(CAG) RNA repeat binding, confirmation; shares compounds with rCAG RNA binder; TO-PRO-1 dye displacement fluorescence; inhibition, % at 3 µM; actives 70% (n = 4,300); AID 652065;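 active = inhibition above a per-plate cutoff, the mean inhibition of sample wells plus 3 SD, cut at about 35% in these data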;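 also: loss of TO-PRO-1 fluorescence as compound displaces dye from 1x1 AA loop RNA; 0% = DMSO only wells and 100% = 100 µM mitoxantrone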
# DNA CAG counter – counter-screen for rCAG RNA binders: DNA CAG dye complex inhibitors; shares compounds with rCAG RNA binder; d(CAG) DNA oligo TO-PRO-1 dye displacement, fluorescence; inhibition, % at 3 µM; actives 94% (n = 4,300);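 active = inhibition above its plate's cutoff, the mean test-well inhibition plus 3 SD, cut at about 4.8% in these data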;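 also: 0% = DNA dye mix with DMSO and 100% = 100 µM mitoxantrone; hits displace the dye from DNA and so lower well fluorescence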
# An asterisk follows results filed as active; . = no result shown.
SMILES,rCAG RNA binder,NR3A LBD binder,FAS-TE inh,NadD block,rCAG binder conf,DNA CAG counter
Cc1c(OC(C(=O)O)c2ccccc2)ccc2c(-c3ccccc3)cc(=O)oc12 (configuration not stated),37*,-5,3,-2,38*,9.0*
COc1cc(C)ccc1S(=O)(=O)NC(=O)Cn1nnc(COc2ccc3c(c2)CCCC3)c1C,48*,.,-10,4,42*,12*
CCOC(=O)c1sc(N=NC2=C(O)CCCC2=O)c(C(=O)OCC)c1C,57*,-4,5,38*,33,17*
COc1ccccc1/C=C/C1=NC(=C\C=C/c2ccccc2)/C(=O)O1,46*,2,12,19,33,14*
O=C(O)CN1C(=O)/C(=C\c2cc(Br)ccc2OCc2ccc([N+](=O)[O-])cc2)SC1=S,77*,1,27,24,94*,75*
CN1CCN(c2nc3ccccc3nc2NS(=O)(=O)c2ccc(Br)cc2)CC1,22,-1,6,7,.,.
Cc1cc(C(=O)Nn2c(C3CCCCC3)nc3ccccc3c2=O)ccc1[N+](=O)[O-],7,3,26,7,.,.
O=C(NNC(=S)Nc1cccc(C(F)(F)F)c1)c1cccc(Cl)c1,47*,25*,17,4,48*,14*
Cc1cccc(S(=O)(=O)Nc2ccc(-c3nc4ccc(C)cc4s3)cc2)c1,37*,3,15,11,40*,15*
Cc1ccc(CNC(=O)C2CC(c3ccc([N+](=O)[O-])cc3)=NO2)cc1 (configuration not stated),44*,0,17,-3,3,0
Cc1ccc(Cn2cc(CN3[C@@H](CC(C)C)COc4cc(Br)ccc4S3(=O)=O)nn2)cc1,5,.,.,.,.,.
N=C1S/C(=C\c2ccc(-c3ccccc3C(=O)O)o2)C(=O)N1c1ccc2c(c1)OCO2,42*,3,0,12,30,10*
COC(=O)[C@]12C[C@H](CC(=O)N3CCSCC3)C(=O)N(Cc3ccco3)C1=C[C@H](C1CCCC1)O[C@@H]2C,1,.,.,.,.,.
CCCc1c(OCCCOc2ccc(OCC(=O)O)cc2)ccc(C(C)=O)c1O,61*,-1,2,18,51*,16*
C/C=C/C(=O)Nc1cccc(C(F)(F)F)c1,-1,-1,8,1,.,.
O=C(Nc1ccc(Cc2ccc(NC(=O)Nc3cccnc3)cc2)cc1)Nc1cccnc1,4,.,-1,27,.,.
O=C(N/N=C/C=C/c1ccco1)/C(=C/c1ccccc1)NC(=O)c1ccccc1,38*,3,-1,30,21,13*
COCCN=c1scc(-c2ccco2)n1/N=C/c1ccc(O)c(O)c1O,48*,-6,5,39*,60*,30*
CC1=NN(c2nc(-c3ccccc3)cs2)C(=O)C1N=Nc1ccccc1 (configuration not stated),-3,-1,27,12,.,.
Cc1ccc2nc(-c3ccc(NC(=O)CSc4nnc(-c5ccccc5)n4Cc4ccco4)cc3)sc2c1,19,.,.,.,.,.
O=C(NC1CCCC1)[C@@H]1CCCN1C(=O)[C@H](Cc1cccnc1)NC(=O)N1CCOCC1,2,.,.,.,.,.
COc1ccc(CN(C)S(=O)(=O)c2nnc(NC(=O)c3cccc(OC)c3)s2)cc1,67*,-1,6,2,58*,23*
CC(C)[C@H](NC(=O)C1CCCC1)C(=O)N1CCC[C@H]1C(=O)NCCc1ccccc1Cl,0,.,.,.,.,.
C#CCNC(=O)C[C@@H]1C(=O)N(Cc2ccc(OC)cc2)C2=CCN(C(=O)OC(C)(C)C)C[C@]21C(=O)OCC,2,.,.,.,.,.
Cc1cccc(S(=O)(=O)NC(=O)C2(C)CCN2C(=O)c2ccccc2CCc2ccccc2)c1 (configuration not stated),39*,.,-4,0,45*,11*
O=C(Nc1nc2c(F)cccc2s1)C1CC1,1,2,-6,-1,.,.
COC(=O)C1=C(C)N(C)C(=NCc2cc(OC)c(OC)c(OC)c2)NC1c1ccc(Cl)cc1 (configuration not stated),9,.,.,.,.,.
COC(=O)C1=CC(=O)N2CCN=C2S1,3,.,.,.,.,.
